# Source: PubChem
# A selection: hits, their analogues and other compounds. The true share with any hit is near 27%.
# CYP2C19 inhib = human CYP2C19 inhibition | inhibition, % at 5 µM | 21% of 96,000 active | CYP2C19 Supersomes, luciferin-H EGE luminescence, 30 min | AID 778 | P33261;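 active = CYP2C19 inhibition above a set limit at 5 µM in the primary screen, cut at about 50% in these data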;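 note: plate controls were negative control wells for no effect and 2.5 mM tranylcypromine positive control for full effect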
# CYP2C9 act = CYP2C9 (human) activation; P11712; recombinant CYP2C9, luciferin-H conversion, luminescence; active compounds read high; factor 1 = untreated enzyme, 0 = blocked; activation factor at 5 µM; 1.4% of 96,000 active; AID 1024;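 active = activation factor of 2 or more for CYP2C9 at a 5 µM dose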;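 note: 0 = sulfaphenazole-blocked wells and 1 = vehicle-only wells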
# Target sequence (P11712 whole entry, looked up): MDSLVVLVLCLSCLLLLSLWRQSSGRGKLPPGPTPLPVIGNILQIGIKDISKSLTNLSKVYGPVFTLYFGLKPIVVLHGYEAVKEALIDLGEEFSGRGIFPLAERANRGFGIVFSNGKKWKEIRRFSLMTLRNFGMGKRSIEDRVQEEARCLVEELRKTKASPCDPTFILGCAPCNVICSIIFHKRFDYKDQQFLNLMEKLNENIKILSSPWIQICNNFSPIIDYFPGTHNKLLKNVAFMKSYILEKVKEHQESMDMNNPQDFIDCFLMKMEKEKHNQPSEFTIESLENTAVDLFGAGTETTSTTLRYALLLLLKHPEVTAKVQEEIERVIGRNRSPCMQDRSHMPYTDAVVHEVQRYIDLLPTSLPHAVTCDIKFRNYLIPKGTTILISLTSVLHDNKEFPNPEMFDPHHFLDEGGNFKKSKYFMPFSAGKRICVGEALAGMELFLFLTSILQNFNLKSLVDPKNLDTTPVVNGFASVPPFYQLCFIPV
# CYP2C9 inhib = blocks human cytochrome P450 2C9; CYP2C9 Supersomes, luciferin-H conversion, luminescence; 20% of 96,000 active; P11712; inhibition, % at 5 µM;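 active = blocking of liver enzyme CYP2C9 beyond about 50% at 5 µM, limit read from the data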
# Cav3 T inh = blocks human Cav3.2 T-type calcium channel | O95180 | Cav3.2-expressing cells, Fluo-4 calcium fluorescence FDSS; active compounds read low | B-score at 10 µM | 4% of 100,000 active | AID 449739;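 active = single-dose well whose peak fluorescence ratio is a statistical outlier from its plate by either plate-standardised score or position-corrected B-score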
# CYP2C19 activ = activators of human cytochrome P450 2C19; activation factor at 5 µM; 96,000 tested, under 10 active; recombinant CYP2C19, luciferin-H EGE luminescence; active compounds read high; 0 = fully inhibited enzyme, 1 = untreated enzyme; AID 1025;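 active = activation factor of at least 2 at 5 µM in the primary screen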;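 note: 0 = wells with 2.5 mM tranylcypromine and 1 = vehicle-only wells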
# The depositor's hits bear a star; . = no result given.
SMILES,CYP2C19 inhib,CYP2C9 act,CYP2C9 inhib,Cav3 T inh,CYP2C19 activ
Cc1ccc(OCCCSc2ncccn2)cc1C,.,.,.,0.017,.
COc1ccc(NC(=O)Nc2cccc(C)n2)cc1,23,0.8,21,-4.2*,0.8
CSc1nc(N2CCOCC2)c2c(c1C#N)CCCCC2,47,0.2,79*,-2.4,0.5
CCN(CC)S(=O)(=O)c1ccc(C)c(C)c1,82*,3.4*,-237,0.055,0.2
COc1ccccc1OCc1ccc(C(=O)N(C)C)o1,20,1,4,0.94,0.8
O=C(COC(=O)[C@H](Cc1c[nH]c2ccccc12)NC(=O)c1ccc(Cl)cc1)Nc1ccc2c(c1)OCO2,47,0,98*,-2.2,0.5
O=c1oc2ccccc2n1CCCCCn1c(=O)oc2ccccc21,84*,1.2,-21,0.42,0.2
COc1ccc(-c2noc(CCC(=O)NCc3cccnc3)n2)cc1OC,19,0.5,54*,1.3,0.8
O=C1OCCC1Sc1nnc(-c2ccc(O)cc2)o1 (stereo unspecified),42,1.2,-18,-0.8,0.6
COC(=O)c1sccc1NC(=O)CSc1cc(Cl)ccc1Cl,30,0.6,44,.,0.7
O=C1NC(=S)N/C1=C/c1cc([N+](=O)[O-])ccc1O,4,0.7,33,-0.93,1
COC(=O)c1cccc(NC(=O)C2C3CCC(C3)C2C(=O)O)c1 (stereo unspecified),24,0.9,12,0.43,0.8
CCn1c(CCC(=O)Nc2cc(F)ccc2C)nc2cc(S(=O)(=O)N(C)C)ccc21,16,0.2,80*,1.6,0.8
O=C(C(Sc1ccccc1)c1ccccc1)N1CCN(c2ccccc2F)CC1 (stereo unspecified),86*,0.2,76*,-4*,0.1
Cc1ccccc1Nc1nc(N)nc(CN2C(=O)NC3(CCCCC3C)C2=O)n1 (stereo unspecified),8,1.1,-8,1.1,0.9
Cc1cc(NC(=O)CCC(=O)N(c2ccccc2)C(C(=O)NCC2CCCO2)c2cccnc2)no1 (stereo unspecified),-10,1,3,-0.12,1.1
CC(C)c1ccc(NC(=O)C(c2ccc3c(c2)OCO3)N2CCC3(CC2)OCCO3)cc1 (stereo unspecified),6,0.9,8,-7.5*,0.9
Cc1cc(C(=O)OCC(=O)c2ccc(Br)s2)no1,17,0.3,66*,0.62,0.8
C=CCc1cc(C)ccc1OCC(O)CN1CCN(c2ccccc2)CC1 (stereo unspecified),20,0.9,12,-4.6*,0.8
COc1cc(-c2nnc(SCC(=O)Nc3cc(C)on3)n2C)cc(OC)c1O,5,1,-2,0.87,1
COc1cc(C(=O)N2CCN(C(=O)Cc3ccccc3)CC2)cc(OC)c1OC,-18,1.1,-15,.,1.2
CCn1c(SCC(=O)N2CCCc3ccccc32)nnc1-c1cccs1,20,1.2,-24,0.66,0.8
COc1ccc(NC(=O)CNS(=O)(=O)c2cccs2)c(OC)c1,57*,0.6,40,0.64,0.4
Cc1ccc(CNC(=O)CC2C(=O)Nc3c2c(=O)n(C)c(=O)n3Cc2ccccc2)cc1 (stereo unspecified),0,0.8,22,-0.32,1
Oc1ccc(N2CCN(C(c3ccccn3)c3nnnn3C3CCCC3)CC2)cc1 (stereo unspecified),.,.,.,0.63,.
SMILES,CYP2C19 inhib,CYP2C9 act,CYP2C9 inhib,Cav3 T inh,CYP2C19 activ
O=C(Cn1nnc(-c2cccc(C(F)(F)F)c2)n1)N1CCCCCC1,57*,4.2*,-325,.,0.4
CC(=O)c1c(N)c(C#N)c(C)n1-c1ccc(Br)cc1,94*,1,4,-0.77,0.1
Cc1cc(C)n(-c2cc(C)c(C)cc2Br)n1,26,1.1,-9,-1.9,0.7
CCCNc1nc2c(c(=O)n(C)c(=O)n2C)n1CCc1ccccc1,36,0.8,20,0.93,0.6
CCn1c(=O)cc(SCC(=O)Nc2ccc3c(c2)OCO3)c2ccccc21,71*,1.2,-17,-0.42,0.3
O=C(NCCc1c[nH]c2ccccc12)c1c(Cl)nc2sccn12,34,0.9,8,-0.052,0.7
Oc1c(C(Nc2nc3ccccc3s2)c2ccco2)ccc2cccnc12 (stereo unspecified),34,0.3,73*,-3.1,0.7
CN=C1S/C(=C\c2cccn2-c2cccc(Br)c2)C(=O)N1C,.,.,.,-0.78,.
CCCNc1nc(C)cc(-c2cc(C(=O)NCc3ccccc3)on2)n1,.,.,.,0.2,.
CCCCCCCCC(=O)N/N=C(\C)c1cccnc1,.,.,.,-0.46,.
COc1cc(OC)cc(-c2nc(-c3ccccc3)no2)c1,-18,1.2,-23,-0.67,1.2
O=C(NC1=NC2CCCCC2N1)c1ccccc1 (stereo unspecified),32,1,2,0.27,0.7
O=C(CN1C(=O)CCS(=O)(=O)c2ccccc21)NCc1ccc2c(c1)OCO2,90*,1,2,0.33,0.1
Cc1ccc(C(=O)/C=C/c2ccc(Br)cc2)o1,13,0.9,8,0.53,0.9
O=C(Cn1c(=O)n(Cc2ccco2)c(=O)c2c3c(sc21)CCCCC3)Nc1ccccc1,3,0.6,43,-4.5*,1
Cc1ccc(C2CC(c3ccc(F)cc3)Nc3nc(N)nn32)cc1 (stereo unspecified),28,1.2,-16,-0.047,0.7
CCCCC(OC(=O)c1cc2occc2n1C)C(=O)NCC1CCCO1 (stereo unspecified),46,0.5,49,0.083,0.5
CCOC(=O)N1CCN(c2c(Nc3ccc4c(c3)OCCO4)c(=O)c2=O)CC1,11,2*,-103,0.82,0.9
O=C(NCc1cccnc1)c1c[nH]c2cc3c(cc2c1=O)OCCO3,-7,1,2,0.24,1.1
COc1ccc(Nc2nnc(Cc3ccc(Cl)cc3)c(=O)[nH]2)c(OC)c1,39,0.4,62*,-2.2,0.6
O=C(Nc1ccc(OC(F)(F)F)cc1)C1CCCN(S(=O)(=O)c2cccnc2)C1 (stereo unspecified),99*,0.8,20,0.011,0
CCS(=O)(=O)N1CCN(c2ccc([N+](=O)[O-])c(NC(C)c3ccccc3)c2)CC1 (stereo unspecified),51*,0.3,66*,.,0.5
C=CC1=C2C=C(C3CC3)N(C3CC3)C=C2C(=O)C(C)(OC(=O)c2ccco2)C1=O (stereo unspecified),.,.,.,0.043,.
CC1(C)OC(=O)C(=CNC(Cc2c[nH]c3ccccc23)C(=O)O)C(=O)O1 (stereo unspecified),9,0.9,13,0.021,0.9
CNNCc1ccc(C(=O)NC(C)C)cc1,.,.,.,-0.036,.
SMILES,CYP2C19 inhib,CYP2C9 act,CYP2C9 inhib,Cav3 T inh,CYP2C19 activ
O=C(C1CC1)N1CCc2cc(Br)cc(S(=O)(=O)NCCN3CCOCC3)c21,8,0.8,22,-0.45,0.9
Cc1cc(C(F)(F)F)nn1CC(=O)N1CCOCC1,0,0.9,12,0.38,1
O=C(CSc1nc2ccccc2c(=O)n1Cc1ccco1)N1CCN(c2ccccc2)CC1,33,0.6,40,-4.9*,0.7
C=CCSc1nnc(-c2cc3c(-c4ccccc4)nn(C)c3s2)n1C,55*,0.7,33,.,0.5
C=CCNC(=O)CC(=O)N/N=C/c1ccccc1F,25,0.1,89*,-1.2,0.8
CC(NS(=O)(=O)c1ccc(CCC(=O)NCc2cccnc2)cc1)c1ccccc1 (stereo unspecified),58*,0.3,71*,1.1,0.4
